# Reference: PubChem BioAssay (EPA / NIEHS)
# Calls of active or inactive are those of the source. The calls were made as follows: active = hit-call score of the fitted dose curve at least 0.9, where 1 is the maximum; inactive = score below 0.9.
# Experiment: BSK_3C_uPAR: BioMAP Diversity Plus: 3C Assay for Urokinase-type plasminogen activator receptor (uPAR) Biomarker Activity (AID 2282998)
# Conditions: BioMAP 3C HUVEC, uPAR biomarker ELISA; actives raise or lower the signal
# Method in brief: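 Readout: ELISA for surface uPAR. System: human umbilical vein endothelial primary cells, 24 h after chemical exposure. Analysis: bidirectional fit, DMSO baseline.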
SMILES,outcome,AC50
CCc1cnc(C2=NC(C)(C(C)C)C(=O)N2)c(C(=O)O)c1 (stereo unspecified),inactive,–
CSc1nnc(C(C)(C)C)c(=O)n1N,inactive,–
CC(C)[C@H](C(=O)O[C@H](C#N)c1cccc(Oc2ccccc2)c1)c1ccc(Cl)cc1,inactive,–
S=C1NCCN1,inactive,–
O=c1ccc(=O)[nH][nH]1,inactive,–
COP(=O)(NC(C)=O)SC (stereo unspecified),inactive,–
CCOP(=S)(OCC)Oc1cc(C)nc(C(C)C)n1,inactive,–
CCOC(=O)CC(SP(=O)(OC)OC)C(=O)OCC (stereo unspecified),inactive,–
CC(Oc1cccc(Cl)c1)C(=O)O (stereo unspecified),inactive,–
CCOP(=S)(OCC)SCCSCC,inactive,–
CSc1nc(NC(C)C)nc(NC(C)C)n1,inactive,–
CCC(CC)Nc1c([N+](=O)[O-])cc(C)c(C)c1[N+](=O)[O-],inactive,–
CON=C(C(=O)OC)c1ccccc1CON=C(C)c1cccc(C(F)(F)F)c1,inactive,–
CNC(=O)Oc1cccc2c1OC(C)(C)O2,inactive,–
CN(C)NC(=O)CCC(=O)O,inactive,–
Cc1cc(C2CC2)nc(Nc2ccccc2)n1,inactive,–
C#CC(C)(C)NC(=O)c1cc(Cl)cc(Cl)c1,inactive,–
CC(=NC#N)N(C)Cc1ccc(Cl)nc1,inactive,–

SMILES,outcome,AC50
CCOP(=S)(OCC)Oc1ccc([N+](=O)[O-])cc1,inactive,–
O=C(O)c1cc(Oc2ccc(C(F)(F)F)cc2Cl)ccc1[N+](=O)[O-],–,29.2 µM (active)
CCCOc1nn(C(=O)NS(=O)(=O)c2ccccc2C(=O)OC)c(=O)n1C,–,0.0593 µM (active)
CCOP(=O)(SC(C)CC)N1CCSC1=O (stereo unspecified),inactive,–
COP(=O)(OC)SCn1c(=O)oc2cc(Cl)cnc21,inactive,–
CCCSP(=O)(OCC)Oc1ccc(Br)cc1Cl (stereo unspecified),inactive,–
CCc1cccc(CC)c1N(COC)C(=O)CCl,inactive,–
FC(F)C(F)(F)OCC(Cn1cncn1)c1ccc(Cl)cc1Cl (stereo unspecified),–,36.7 µM (active)
C[Si](Cn1cncn1)(c1ccc(F)cc1)c1ccc(F)cc1,inactive,–
CNc1cnn(-c2cccc(C(F)(F)F)c2)c(=O)c1Cl,inactive,–
CN(C)C(=O)Nc1cccc(C(F)(F)F)c1,inactive,–
CC(C)N(C(=O)SCC(Cl)=C(Cl)Cl)C(C)C,–,32.2 µM (active)
CCNc1nc(Cl)nc(NC(C)(C)C#N)n1,inactive,–
CC[C@H](C)[C@H]1O[C@]2(C=C[C@@H]1C)C[C@@H]1C[C@@H](C/C=C(\C)[C@@H](O[C@H]3C[C@H](OC)[C@@H](O[C@H]4C[C@H](OC)[C@@H](NC)[C@H](C)O4)[C@H](C)O3)[C@@H](C)/C=C/C=C3\CO[C@@H]4[C@H](O)C(C)=C[C@@H](C(=O)O1)[C@]34O)O2,–,1.93 µM (active)
C[N+]1(C)CCCCC1,inactive,–
CCOP(=O)(OCC)Oc1cc(C)nc(C(C)C)n1,inactive,–
CCCCOC(=O)c1ccccc1C(=O)O,inactive,–
CC(C1CC1)C(O)(Cn1cncn1)c1ccc(Cl)cc1 (stereo unspecified),inactive,–
